From PubChem BioAssay (EPA / NIEHS) come the findings set out here.

SMILES strings stand for the structures. Where “and” joins values, the source holds several entries; their conditions need not be identical. Identical values can stand only once. Calls of active or inactive are those of the source. Rule for the calls: active = hit-call score of the fitted dose curve at least 0.9, where 1 is the maximum; inactive = score below 0.9.

Read-out in assay [1]: C-C motif chemokine 2 (Homo sapiens) (UniProt P13500)
Nature of the assay: BSK_KF3CT_MCP1: BioMAP Diversity Plus: KF3CT Assay for Monocyte Chemoattractant Protein 1 (MCP1/CCL2) Biomarker Activity (AID 2283073). The following applies: primary human keratinocytes with fibroblasts; actives raise or lower the signal. The procedure, abridged:
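ELISA readout of MCP-1 after 24 h chemical dosing of a human skin primary co-culture of keratinocytes and foreskin fibroblasts. Activity was fitted in both directions against DMSO.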

Read-out in assay [2]: Matrix Metallopeptidase 9 (MMP9), MMP9 (gene 4318)
In words: BSK_KF3CT_MMP9: BioMAP Diversity Plus: KF3CT Assay for Matrix Metallopeptidase 9 (MMP9) Biomarker Activity (AID 2283074).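 For AC50: MMP9 protein level quantified by ELISA in the co-culture.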 Particulars: primary human keratinocytes with fibroblasts; actives raise or lower the signal. In outline: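 Human keratinocyte/foreskin fibroblast co-culture; compound added; 24 h; MMP-9 by ELISA; bidirectional fit vs DMSO baseline.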

Read-out in another assay: CD40, CD40 (gene 958)
In words: BSK_LPS_CD40: BioMAP Diversity Plus: LPS Assay for CD40 Biomarker Activity (AID 2283076). Particulars: primary human HUVEC with PBMC; actives raise or lower the signal. In outline: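 Cells were dosed, incubated 24 h, then assayed for CD40 by ELISA. Gain or loss of signal was analysed relative to DMSO controls. The culture paired human umbilical vein endothelium with peripheral blood mononuclear cells.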

Read-out in assay [3]: E-selectin (Homo sapiens) (UniProt P16581)
Nature of the assay: BSK_LPS_Eselectin: BioMAP Diversity Plus: LPS Assay for Eselectin Biomarker Activity (AID 2283077). Particulars: primary human HUVEC with PBMC; actives raise or lower the signal. The procedure, abridged:
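Primary human vascular co-culture (endothelium plus PBMC) was dosed with chemical, then E-selectin quantified by ELISA at 24 h. Endpoint values derive from bidirectional curve fitting relative to DMSO.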

Read-out in assay [4]: Interleukin-8 (IL8), CXCL8 (gene 3576)
In words: BSK_LPS_IL8: BioMAP Diversity Plus: LPS Assay for Interleukin-8 (IL8) Biomarker Activity (AID 2283078). The following applies: primary human HUVEC with PBMC; actives raise or lower the signal. In outline: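 Readout is IL-8 by ELISA, taken 24 h after compounds were added to LPS-stimulated endothelial/PBMC co-cultures. Both increases and decreases relative to DMSO control were scored through bidirectional fitting.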

Assay [5] is described as follows: BSK_LPS_SRB: Viability Assessment in the BioMAP Diversity Plus: LPS Assay (AID 2283079).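 Note: total protein by sulforhodamine B absorbance as a cytotoxicity measure; measured one day after compound addition; fitted in both directions against DMSO so loss or gain of signal counts.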 Particulars: primary human HUVEC with PBMC. The procedure, abridged:
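Readout is SRB absorbance at 560 nm (0.1% stain, TCA-fixed parallel cultures) as a total-protein cytotoxicity measure. Cells: primary human umbilical vein endothelium plus peripheral blood mononuclear cells, 24 h after chemical exposure; DMSO served as baseline.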

Read-out in assay [6]: Interleukin-1 alpha (IL1a), IL1A (gene 3552)
Nature of the assay: BSK_LPS_IL1a: BioMAP Diversity Plus: LPS Assay for Interleukin-1 alpha (IL1a) Biomarker Activity (AID 2283080). Particulars: primary human HUVEC with PBMC; actives raise or lower the signal. The procedure, abridged: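 ELISA read-out of IL-1 alpha from a human primary vascular co-culture (endothelium plus PBMC) under LPS, sampled 24 hours post-dosing. Activity was fitted in both directions relative to DMSO controls.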

Read-out in assay [7]: Monocyte Chemoattractant Protein-1 (MCP1), CCL2 (gene 6347)
In words: BSK_LPS_MCP1: BioMAP Diversity Plus: LPS Assay for Monocyte Chemoattractant Protein-1 (MCP1) Biomarker Activity (AID 2283081).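 For AC50: secreted MCP-1 protein quantified by ELISA in culture supernatant.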 Particulars: primary human HUVEC with PBMC; actives raise or lower the signal. In outline: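 Human endothelial–PBMC co-cultures were dosed with chemical, then LPS-driven MCP-1 levels were quantified by ELISA at 24 h. Activity in either direction was fitted versus DMSO negative control.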

The nature of assay [8]: BSK_LPS_PGE2: BioMAP Diversity Plus: LPS Assay for Prostaglandin E2 (PGE2) Biomarker Activity (AID 2283082). The following applies: primary human HUVEC with PBMC; actives raise or lower the signal. The procedure, abridged: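 HUVEC plus human PBMC co-culture stimulated with LPS; secreted PGE2 quantified by ELISA 24 h after chemical dosing. Activity fitted bidirectionally against DMSO baseline; parallel SRB staining (0.1% SRB after 10% TCA fixation, 560 nm) flags overt cytotoxicity.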

Read-out in assay [9]: Macrophage colony-stimulating factor (MCSF), CSF1 (gene 1435)
Nature of the assay: BSK_LPS_MCSF: BioMAP Diversity Plus: LPS Assay for Macrophage colony-stimulating factor (MCSF) Biomarker Activity (AID 2283083). The following applies: primary human HUVEC with PBMC; actives raise or lower the signal. The procedure, abridged:
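ELISA readout of M-CSF after 24 h compound exposure in a human endothelial/PBMC co-culture. Activity, in either direction, is fitted relative to DMSO vehicle.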

Chain of E-selectin (Homo sapiens) (P16581 whole entry, looked up): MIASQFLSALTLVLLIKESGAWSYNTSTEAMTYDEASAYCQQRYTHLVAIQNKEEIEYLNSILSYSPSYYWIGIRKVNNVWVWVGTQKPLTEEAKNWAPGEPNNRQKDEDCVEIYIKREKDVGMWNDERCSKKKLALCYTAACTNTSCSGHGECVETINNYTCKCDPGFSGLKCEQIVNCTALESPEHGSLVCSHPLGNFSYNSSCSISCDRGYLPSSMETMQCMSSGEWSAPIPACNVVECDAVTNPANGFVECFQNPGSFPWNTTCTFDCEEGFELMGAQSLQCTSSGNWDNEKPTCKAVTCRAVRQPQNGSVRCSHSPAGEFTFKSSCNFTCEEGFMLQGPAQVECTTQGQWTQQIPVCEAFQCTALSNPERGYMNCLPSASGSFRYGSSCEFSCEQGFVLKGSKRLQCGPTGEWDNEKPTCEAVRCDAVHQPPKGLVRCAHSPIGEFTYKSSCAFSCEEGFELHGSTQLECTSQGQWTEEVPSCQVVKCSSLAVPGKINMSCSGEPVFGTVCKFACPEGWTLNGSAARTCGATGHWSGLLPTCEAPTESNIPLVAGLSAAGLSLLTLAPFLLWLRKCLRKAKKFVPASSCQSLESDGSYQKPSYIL

In the case of `O=c1c2ccccc2oc2ccccc12`, the outcome in assay [1] was “inactive”; in assay [2], “inactive”; in the assay with CD40, CD40 (gene 958), “inactive”; in [3], “inactive”; in assay [4], “inactive”; in assay [5], “inactive”. Also, the result in assay [6], in assay [7], in [8] and in [9] was inactive.

In the case of `CO[Si](OC)(OC)c1ccccc1`, the outcome was “inactive” in assay [1]; “inactive” in [2]; “inactive” in the assay with CD40, CD40 (gene 958); “inactive” in assay [3]; “inactive” in assay [4]; “inactive” in assay [5]. For the same molecule, the result in [6], in [7], in [8] and in assay [9] was inactive.

On to `O=C(Cl)c1cc(C(=O)Cl)cc(C(=O)Cl)c1`, for which the AC50 in assay [1] was 30.1 µM (active); in [2], 32.3 µM (active); with CD40, CD40 (gene 958), 15.2 µM (active); in assay [3], 31.2 µM (active); in assay [4], 28.8 µM (active); in assay [5], 30.5 µM (active). For the same molecule, the results for the AC50 in [6], in assay [7] and in assay [9] were 31 µM (active), 29.9 µM (active) and 31.1 µM (active), respectively. Also, in assay [8], the result was inactive.

On to `CCCCC/C=C\C/C=C\CCCCCCCC(=O)OC`, for which the AC50 in [1] was 28.7 µM (active); in [2], 26.7 µM (active); in the assay with CD40, CD40 (gene 958), 20 µM (active); in assay [3], 36.5 µM (active); in [4], 29.5 µM (active); in [6] it was 31.8 µM (active). Besides, the half-maximal activity concentration (AC50) was 37.1 µM (active) in assay [7] and 32.5 µM (active) in [9]. The result in assay [5] and in [8] was inactive.

For `C#CC1(O)CC[C@H]2[C@@H]3CCC4=CCCC[C@@H]4[C@H]3CC[C@@]21C` (stereo not given in full), the AC50 was 30.9 µM (active) in assay [1]; 31.9 µM (active) in assay [2]; 20 µM (active) with CD40, CD40 (gene 958); 30.3 µM (active) in [3]; 35 µM (active) in assay [4]; 20 µM (active) in assay [5]. The concentration at half-maximal activity (AC50) was 29.6 µM (active) in [6], 35.7 µM (active) in assay [7] and 29 µM (active) in assay [9]. In addition, the outcome in assay [8] was inactive.

Take `CCOC(=O)c1ccccc1C(=C1C=C(Br)C(=O)C(Br)=C1)c1cc(Br)c(O)c(Br)c1`: the AC50 in assay [1] was 3.39 µM (active) and 3.47 µM (active); in [2], 3.55 µM (active) and 3.24 µM (active); in the assay with CD40, CD40 (gene 958) it was 20.9 µM (active) and 17.5 µM (active); in assay [3], 21.2 µM (active) and 21.8 µM (active); in [4] it was 23 µM (active) and 22.9 µM (active); in assay [5] it was 20.6 µM (active) and 23.2 µM (active). Besides, the AC50 in assay [6] was 17.8 µM (active) and 14.7 µM (active); in [7], 20.8 µM (active) and 20.9 µM (active); in [8], 19.1 µM (active) and 19 µM (active); in assay [9] it was 18.7 µM (active) and 17.4 µM (active).

On to `C=CC=CC=CCCCCC`, for which the outcome in assay [1] is “inactive”; in assay [2], “inactive”; with CD40, CD40 (gene 958), “inactive”; in [3], “inactive”; in assay [4], “inactive”; in assay [5] it was “inactive”. The outcome in assay [6], in assay [7], in assay [8] and in [9] was inactive.

`C=C[Si](OC(C)=O)(OC(C)=O)OC(C)=O`: the outcome is “inactive” in [1]; “inactive” in assay [2]; “inactive” with CD40, CD40 (gene 958); “inactive” in assay [3]; “inactive” in assay [4]; “inactive” in assay [5]. Moreover, the result in [6], in assay [7], in assay [8] and in [9] was inactive.

On to `COc1ccc2nc(N)sc2c1`, for which the outcome is “inactive” in assay [1]; “inactive” in assay [2]; “inactive” with CD40, CD40 (gene 958); “inactive” in assay [3]; “inactive” in assay [4]; “inactive” in assay [5]. The result in assay [6], in assay [7], in assay [8] and in assay [9] was inactive.

Turning to `CCCCCCCCCCCCCCCC[N+](C)(C)CC`, the half-maximal activity concentration (AC50) in assay [1] is 6.3 µM (active); in assay [2], 1.68 µM (active); with CD40, CD40 (gene 958) it was 3.07 µM (active); in assay [3] it was 5.7 µM (active); in assay [4], 8.09 µM (active); in assay [5], 1.62 µM (active). In addition, the AC50 in [6] is 1.42 µM (active); in [7] it was 2.58 µM (active); in assay [9] it was 2.18 µM (active). Besides, in [8], the result was inactive.

`CC1OC1C1CCC2(C)OC2C1` (stereo not given): the outcome is “inactive” in assay [1]; “inactive” in assay [2]; “inactive” in the assay with CD40, CD40 (gene 958); “inactive” in [3]; “inactive” in [4]; “inactive” in assay [5]. The result in [6], in assay [7], in assay [8] and in assay [9] was inactive.

Consider `O=C1CCCN1CCO`, for which the outcome in assay [1] is “inactive”; in assay [2], “inactive”; with CD40, CD40 (gene 958), “inactive”; in assay [3] it was “inactive”; in assay [4] it was “inactive”; in assay [5], “inactive”. The result in [6], in assay [7], in [8] and in assay [9] was inactive.

`c1ccc(-c2ccccn2)nc1`: the outcome in assay [1] is “inactive”; in [2], “inactive”; with CD40, CD40 (gene 958), “inactive”; in [3], “inactive”; in assay [4] it was “inactive”; in assay [5], “inactive”. The outcome in assay [6], in [7], in assay [8] and in assay [9] was inactive.

Regarding `CCCCC(CC)COC(=O)c1ccccc1O` (stereo not given), the result in assay [1], in assay [2], in [3], in assay [4], in assay [5] and in assay [6] was inactive. For the same molecule, the result in assay [7], in [8] and in assay [9] was inactive. The AC50 in the assay with CD40, CD40 (gene 958) was 18.6 µM (active).

For the molecule `C=CCOCC(O)CCl` (stereo not given), the outcome is “inactive” in assay [1]; “inactive” in assay [2]; “inactive” with CD40, CD40 (gene 958); “inactive” in assay [3]; “inactive” in [4]; “inactive” in [5]. Also, the outcome in assay [6], in assay [7], in assay [8] and in assay [9] was inactive.

For `COCc1c(C(C)C)nc(C(C)C)c(/C=C/[C@@H](O)C[C@@H](O)CC(=O)O)c1-c1ccc(F)cc1`, the concentration at half-maximal activity (AC50) is 0.071 µM (active) in assay [1], 0.023 µM (active) in [5] and 0.00777 µM (active) in assay [6]. The outcome in assay [2] is “inactive”; with CD40, CD40 (gene 958) it was “inactive”; in assay [3] it was “inactive”; in [4], “inactive”; in assay [7], “inactive”; in assay [8], “inactive”. For the same molecule, the result in assay [9] was inactive.

Regarding `CCCCNc1ccc(NCCCC)c2c1C(=O)c1ccccc1C2=O`, the outcome is “inactive” in [1]; “inactive” in assay [2]; “inactive” in the assay with CD40, CD40 (gene 958); “inactive” in assay [3]; “inactive” in assay [4]; “inactive” in assay [5]. Further, the result in assay [6], in assay [7], in assay [8] and in [9] was inactive.

`CCOc1nc(F)cc2nc(S(=O)(=O)Nc3c(Cl)cccc3C(=O)OC)nn12`: the outcome in assay [1] is “inactive”; in assay [2] it was “inactive”; with CD40, CD40 (gene 958), “inactive”; in assay [3], “inactive”; in [4] it was “inactive”; in assay [5] it was “inactive”. The outcome in assay [6], in assay [7], in assay [8] and in assay [9] was inactive.
